Source: paper PMC4336329 (PLoS ONE, 2015)
Among all 310,000 compounds or so, about 14,000 (4.5%) showed an effect of 50% or more. Effects have a minus sign here. The entries come from a sample that favours strong results as a whole.

molecular target: human ether-à-go-go-related gene (hERG) potassium channel (human, UniProt Q12809); assay: primary screen, population patch clamp on CHO cells stably expressing hERG; higher = less effect of the substance
Procedure: Briefly, Chinese hamster ovary (CHO) cells stably expressing the hERG channel were dislodged from tissue culture flasks and dispensed into PPC plates. […] During the recording, background leak currents were estimated by a 100 ms step to -80 mV from an initial holding potential of -70 mV and subtracted from the subsequent current measurement. The campaign was conducted in two phases using slight differences in recording protocol. In the first phase, the initial voltage pulse used a 100 ms step to -30 mV from a holding potential of -70 mV, a 2 s conditioning step to +25 mV, and a 2 s test step to -30 mV. During the second phase of the screen, the potential during the conditioning step was raised to +45 mV. In both phases of the campaign, a secondary voltage pulse was applied using the same parameters as the second phase initial pulse. The initial and secondary pulses were applied in the absence of compound, and upon application of 1 μM and 10 μM test concentrations. […]
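Also: peak tail current of the secondary pulse compared with the same well before compound.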

Sequence of human ether-à-go-go-related gene (hERG) potassium channel (Q12809 whole entry, looked up): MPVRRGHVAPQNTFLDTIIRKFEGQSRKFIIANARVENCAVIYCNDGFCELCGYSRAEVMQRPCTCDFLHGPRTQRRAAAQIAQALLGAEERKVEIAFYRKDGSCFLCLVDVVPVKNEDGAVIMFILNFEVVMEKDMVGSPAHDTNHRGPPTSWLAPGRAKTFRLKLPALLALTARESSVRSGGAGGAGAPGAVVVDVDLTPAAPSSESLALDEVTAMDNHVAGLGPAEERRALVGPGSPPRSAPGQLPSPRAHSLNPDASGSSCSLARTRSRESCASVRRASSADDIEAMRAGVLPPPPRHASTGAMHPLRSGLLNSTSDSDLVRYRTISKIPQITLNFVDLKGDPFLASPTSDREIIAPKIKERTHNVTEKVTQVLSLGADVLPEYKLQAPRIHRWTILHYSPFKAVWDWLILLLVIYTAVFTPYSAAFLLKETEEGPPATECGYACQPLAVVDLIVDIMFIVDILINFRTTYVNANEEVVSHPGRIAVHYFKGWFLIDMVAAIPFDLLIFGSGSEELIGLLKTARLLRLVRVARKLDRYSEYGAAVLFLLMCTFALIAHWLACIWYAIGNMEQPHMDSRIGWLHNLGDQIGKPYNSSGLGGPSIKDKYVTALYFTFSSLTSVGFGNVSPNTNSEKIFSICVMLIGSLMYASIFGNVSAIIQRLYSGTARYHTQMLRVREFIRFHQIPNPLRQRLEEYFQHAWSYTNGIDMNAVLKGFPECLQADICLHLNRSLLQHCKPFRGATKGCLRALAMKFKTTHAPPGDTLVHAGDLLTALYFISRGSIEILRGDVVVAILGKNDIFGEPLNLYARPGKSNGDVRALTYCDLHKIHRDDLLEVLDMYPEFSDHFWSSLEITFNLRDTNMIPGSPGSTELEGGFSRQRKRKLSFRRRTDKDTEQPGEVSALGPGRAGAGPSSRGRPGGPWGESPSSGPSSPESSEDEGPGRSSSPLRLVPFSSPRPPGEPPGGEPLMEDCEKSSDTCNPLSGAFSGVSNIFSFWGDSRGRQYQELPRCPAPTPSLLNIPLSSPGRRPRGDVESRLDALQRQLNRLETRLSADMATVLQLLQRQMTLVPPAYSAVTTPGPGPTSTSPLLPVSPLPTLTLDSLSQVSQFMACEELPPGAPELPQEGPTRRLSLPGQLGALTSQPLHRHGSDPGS

| Structure (SMILES) | hERG current change (%, negative = inhibition) at 10uM [%] |
| --- | --- |
| CCCCn1c(N)c(N(CCOC)C(=O)CSCc2c(C)noc2C)c(=O)[nH]c1=O | 17.1 |
| CN1CCN(c2nc(-c3ccco3)cc(C(F)(F)F)n2)CC1 | -62.8 |
| COc1ccc(CN(C(=O)c2ccc(CN3CCOCC3)o2)C(C(=O)NCC2CCCO2)c2ccc(F)cc2)cc1 (centres unmarked) | -4.38 |
| CCCNC(=O)c1onc(CSc2ccc(F)cc2)c1C(=O)NCC1CC1 | -62.7 |
| CC(=O)c1ccc(N2CCN(C(=O)C3CCN(S(=O)(=O)c4ccc5c(c4)CC(C)N5C(=O)C4CC4)CC3)CC2)cc1 (centres unmarked) | -8.83 |
| COc1cccc(OC)c1C(=O)Nc1c(C(=O)N2CCN(C)CC2)oc2ccccc12 | -29.1 |
| CCCc1cc(=O)oc2cc(OCC(=O)NCCCN3CCOCC3)c(Cl)cc12 | -73 |
| O=C(Nc1nccs1)c1ccc(COc2ccccc2)o1 | 15.6 |
| Cc1ccc(S(=O)(=O)N2CCN(C(=O)CN3C(=O)c4ccccc4C3=O)CC2)c(C)c1 | 9.02 |
| Cn1nc(C(=O)NCCCN2CCCCC2)c2c1-c1ccccc1SC2 | -66 |
| CC1CCC(NCCNC(=O)c2ccco2)CC1 (centres unmarked) | 11.8 |
| O=C(ONC1=NCCCCC1)c1cccc([N+](=O)[O-])c1 | 0.994 |
| CCOC(=O)N1CCN(C(=O)c2cc3c(-c4cccc(OC)c4)nn(C)c3s2)CC1 | -35.6 |
| COc1ccc(C(=O)OCn2nnc3ccccc3c2=O)cc1[N+](=O)[O-] | 13.6 |
| O=C(CCC(=O)Nc1ccccc1)NNC(=O)C(c1ccccc1)c1ccccc1 | -0.585 |
| O=S(=O)(c1cccs1)N1CCN(c2ccnc3cc(Cl)ccc23)CC1 | -68.4 |
| COc1ccc(Cc2nc3ccc(C(=O)N(C)CCn4ccnc4)cc3o2)cc1OC | 15.5 |
| CCCOc1ccc(OC(=O)Cc2ccc(OC)c(S(=O)(=O)N3CCOCC3)c2)cc1 | -21.7 |
| CC(=O)c1ccc(N(C(=O)Cc2c[nH]c3ccccc23)C(C(=O)NC2CCCCC2)c2cccs2)cc1 (centres unmarked) | 7.81 |
| COCCCNC(=O)CSc1nc2cc(C(=O)NCCOC)ccc2c(=O)n1Cc1ccc2c(c1)OCO2 | -4.37 |
| CC[C@]12CCCN3CCc4c(n(c5ccccc45)C(=O)C1)C32 (some centres unmarked) | -65.7 |
| O=C(NCc1ccc(F)cc1)c1cccc2c1C(=O)N(Cc1cccnc1)C2 | -61.8 |
| COc1ccc(CN2CCN(CC3CC3)CC2CCO)cc1C (centres unmarked) | -0.194 |
| CN1CCC(N(C)C(=O)/C=C/c2cn(-c3ccccc3)nc2-c2cccs2)CC1.Cl | -22.3 |
| COc1ccc(OCC(O)CNCc2ccco2)cc1 (centres unmarked) | 1.32 |
| COc1ccccc1N(C)S(=O)(=O)c1ccc(C(=O)OC(C)C(=O)NCc2ccc3c(c2)OCO3)cc1 (centres unmarked) | -41.6 |
| CCC(C)NC(=O)c1ccc(CSCc2ccc(Cl)cc2)o1 (centres unmarked) | -38.9 |

| Structure (SMILES) | hERG current change (%, negative = inhibition) at 10uM [%] |
| --- | --- |
| Nc1c(C(=O)Nc2ccccc2F)sc2nc(-c3cccnc3)ccc12 | 20.9 |
| CCCN1C(=O)/C(=C/C=C2\N(CC)c3ccccc3C2(C)C)SC1=S | 8.96 |
| CCc1cc(=O)oc2cc(C)cc(OC(C)C(=O)NCCCn3ccnc3)c12 (centres unmarked) | -30.9 |
| O=C1CCC(c2ccccc2)=NN1 | 9.05 |
| CC(=O)N1CCC(c2c[nH]c3ccccc23)CC1 | 5.87 |
| O=C(N/N=C/c1cccc(O)c1)C(=O)N1CCCCCC1 | 24.6 |
| Cc1ccc(C2=CC(c3ccc(C)cc3)n3ncnc3N2)cc1 (centres unmarked) | -17.6 |
| Cc1ccc(Cl)cc1NC(=O)CCC(=O)NCc1ccco1 | 7.15 |
| CN1CCc2c(sc(N)c2C(=O)O)C1 | 20.8 |
| Cn1cc(CN2CCC(CO)CC2)c(-c2ccc(Oc3ccccc3)cc2)n1 | -67.5 |
| O=c1c(-c2nnc(SCc3ccc(Cl)c(Cl)c3)o2)cccn1Cc1ccccc1 | 1.6 |
| COCCNC(=O)COc1ccc(C)c(C)c1 | 3.36 |
| CCOC(=O)C1(CCCc2ccccc2)CCN(C(=O)CSC)CC1 | -24.1 |
| FC(F)(F)c1cccc(Nc2nc(N3CCCC3)nc(N3CCCC3)n2)c1 | 23.7 |
| COCCN(CCOC)S(=O)(=O)c1ccc(NC(=O)c2cnccn2)cc1 | 13.1 |
| CCc1ccc(NC(=O)CCn2c(=O)oc3ccccc32)cc1 | -10.1 |
| CC(=O)c1ccc(OCC(=O)NCC2(N3CCCCC3)CCCCC2)cc1 | 4.71 |
| O=C(CCC1CCCN(Cc2ccc3c(c2)CCO3)C1)NCc1ccc(F)c(F)c1 (centres unmarked) | -63.7 |
| O=C(CNC(=O)c1ccco1)OCc1ccc(C(=O)Oc2ccccc2)cc1 | -73.6 |
| CN(CC(CC(=O)Nc1nncs1)c1ccccc1)S(=O)(=O)c1ccc(Br)cc1 (centres unmarked) | -55.4 |
| CCOC(=O)c1cnc2c(C)cccc2c1NCCCN1CCOCC1 | -72.8 |
| CCOC(=O)c1nnn(-c2nonc2-c2ccccc2)c1C | -25.2 |
| Cn1c(=O)c2c(SCC(=O)N3CCOCC3)nc(-c3ccccc3F)nc2n(C)c1=O | -8.27 |
| COc1cc(CCCN2C(=O)C(=O)NC[C@@H]2CC2CCCCC2)cc(OC)c1OC | 4 |
| CCOc1ccc(/C=N/N(C)c2ccccc2)cc1OC | 15.8 |
| CCN(CC)CCNc1ncnc2c1sc1nc(N3CCOCC3)c3c(c12)CCCC3 | -32.8 |
